Cycloheximide cs: Cycloheximide Counterscreen for Small Molecule Inhibitors of Shiga Toxin | AID 2314, 2010 | max response, % | cell reporter, cycloheximide protein synthesis inhibition counterscreen | hit rate 12% among 300,000; in the data active = max response mostly above about 13%, no sharp cut-off; inactive = mostly below about 14%; also: read at 38.3 µM for the half of the compounds with a filed dose; 0% is about no effect
Pf growth 48h: Primary qHTS for delayed death inhibitors of the malarial parasite plastid, 48 hour incubation. P. falciparum luciferase growth in erythrocytes, 48 h. Potency, µM (top dose mostly 28.7 µM), for the others: at the top dose activity change, negative = inhibition, most hits filed as inhibitors. hit rate 5.9% among 310,000; active = well fitted inhibition curve with a large enough effect; inconclusive = small, poorly fitted or top-dose-only effect, or another doubt; inactive = no such curve, though single readings can be large or run the other way; also: potency is read from the fitted curve at half-maximal effect; % is scaled to controls: 0 for no effect and ±100 for the full control effect
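A one-generation exposure of luciferase-tagged malaria parasites in RPMI 1640/Albumax erythrocyte culture, 37 C and 5% CO2. Inhibition is inferred from decreased luminescence after adding detection reagent.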
Pf growth 96h: Primary qHTS for delayed death inhibitors of the malarial parasite plastid, 96 hour incubation | P. falciparum luciferase reporter growth, 96 h | Potency, µM (series often up to 28.7 µM), without a hit: top-dose activity change, negative = inhibition, hits mostly inhibitors | hit rate 6.9% among 320,000 | AID 504834, 2011; active = well fitted inhibition curve with a large enough effect; inconclusive = small, poorly fitted or top-dose-only effect, or another doubt; inactive = no such curve, though single readings can be large or run the other way; also: potency is read from the fitted curve at half-maximal effect; % is scaled to controls: 0 for no effect and ±100 for the full control effect
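Luminescence readout: decreased luciferase signal marks inhibited growth of reporter-expressing P. falciparum in infected red cells (2% hematocrit, 0.05% parasitemia final), exposed to compound two generations (96 h, 37 C, 5% CO2).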
SARS PLpro yeast: qHTS of Yeast-based Assay for SARS-CoV PLP; S. cerevisiae expressing SARS-CoV PLpro, growth rescue; Potency, µM (highest dose often 32.9 µM), inactives show top-dose activity, positive = growth rescue, usual class: activators; hit rate 0.19% among 330,000; AID 485353, 2010; also: potency is read from the fitted curve at half-maximal effect; 0% is about no effect; nearly all actives have a fitted effect of over 55% in size
Shiga toxin inh: A qHTS for Small Molecule Inhibitors of Shiga Toxin; Vero cells, Shiga toxin protein synthesis inhibition reporter; inhibition, % at 38.7 µM; hit rate 9.2% among 290,000; AID 2315, 2010; in the data active = inhibition mostly above about 28%, no sharp cut-off; inactive = mostly below about 43%; also: 0% is about no effect
NS1 function inh: qHTS Assay for Inhibitors of Influenza NS1 Protein Function; hit rate 0.4% among 270,000; AID 2326, 2010; Potency, µM (titrated, usually from 46.1 µM), for inactives: top-dose activity, positive = more growth; also: potency is read from the fitted curve at half-maximal effect; actives are rising curves; nearly all actives have a fitted effect of over 50% in size
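In this qHTS, NS1 from influenza A is expressed in budding yeast, where it slows growth. Cells are switched from glucose to 2% galactose medium (pH 6.0, -URA), treated with compound, and growth recovery is read at OD600.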
An asterisk follows results filed as active; i = inactive; ? = inconclusive; . = no result given; + = active, no number; ! = not active in a repeat; [ ] = another dose, or the depositor's remark. A selection: hits, their analogues and other compounds. The true share with any hit is near 21%. Unless noted, calls follow the shape of the full dose curve.

SMILES	Cycloheximide cs	Pf growth 48h	Pf growth 96h	SARS PLpro yeast	Shiga toxin inh	NS1 function inh
CCCCn1c(N)c(N(CCOC)C(=O)c2c(C)noc2C)c(=O)[nH]c1=O	.	0%	29%	1%	.	.
Cc1ccc(S(=O)(=O)NC(C(=O)Oc2ccc3c(C(F)(F)F)cc(=O)oc3c2)c2ccccc2)cc1 (stereo not given)	2	-5%	?	-2%	3	-44%
N#C/C(=C\c1cccnc1)c1nc2c(s1)CCCC2	44*	18%	14%	-6%	156*	-8%
Cc1c(C(=O)N/N=C/c2ccncc2)no[n+]1[O-]	21*	9%	23%	0%	-3	8%
Cc1cccc(NC(=O)Cn2c(=O)oc3ccccc32)c1	-1	0%	342%	1%	-30	-3%
Cc1csc(NC(=O)c2ccc(OCC3CCCO3)cc2)n1 (stereo not given)	14*	i	108%	-3%	39	.
CC(=O)c1ccc(NC(=O)CCc2c(C)nn(-c3ccc(N4CCOCC4)nn3)c2C)cc1	44*	34%	5%	4%	40*	-15%
O=c1c(N2CCCCC2)coc2ccccc12	20*	60%	34%	-3%	55	4%
O=C(COC(=O)C1CC2CCCC(C1)C2=O)NNC(=O)c1ccc([N+](=O)[O-])cc1 (stereo not given)	.	38%	-7%	2%	.	.
O=C(NCc1ccc(F)cc1)c1cccc2c1C(=O)c1ccc(Cl)cc1S2(=O)=O	.	14%	32%	-30%	.	.
COc1cccc(-c2ccc3nnc(SCC(=O)Nc4ccc(NC(C)=O)cc4)n3n2)c1	.	0%	14%	4%	.	.
COC(=O)c1csc(C(=O)c2c[nH]c3ccccc23)n1	23*!	.	.	.	42*!	.
CCOC(=O)C1=C(C)N=c2s/c(=C/c3cccc(OCC(=O)O)c3)c(=O)n2C1c1ccc(F)cc1 (stereo not given)	9	?	0%	1%	-3	12%
Cc1[nH]c2ccccc2c1/C=C/c1nc2ccccc2c(=O)[nH]1	53*	?	?	2%	84*	4%
CC(C)(C)NC(=O)C(=O)N/N=C/c1ccc(F)cc1	26*	3%	-5%	0%	48*	.
C/C(N)=C(/C#N)C(=O)COC(=O)c1cc(-c2ccc(Br)cc2)nc2ccccc12	13*	4%	?	13%	6	22%
COc1ccc2nc3c(nc2c1)CCCC3	33*	34%	46%	0%	31	-2%
COC(=O)Cn1c(SCc2ccccc2)nc2ccccc21	18*	.	31%	-9%	48	-16%
CC(=O)Cn1ncc(N2CCCCC2)c(Cl)c1=O	21*	40%	45%	15%	47	3%
N#Cc1c(N)n(-c2ccc(C(=O)O)cc2)c2nc3ccccc3nc12	-4	-5%	0%	-1%	2	2%
CCOC(=S)SCc1cn2ccc(C)cc2n1	34*	-17%	?	11%	12	10%
COc1ccc(-c2nn(-c3ccccc3C)cc2CNC(C)Cn2cncn2)cc1F (stereo not given)	-1	?	?	0%	-7	-2%
O=C(N/N=C1/CC2C=CCC12)c1ccc(Br)o1 (stereo not given)	74*	35%	-15%	-8%	75*	13%
O=C(COC(=O)C1=Cc2ccccc2OC1)NCc1ccccc1	.	0%	?	2%	.	.
CCCCC(=O)Nc1nnc(SCC(=O)NCC2CCCO2)s1 (stereo not given)	.	9%	0%	-1%	.	.
SMILES	Cycloheximide cs	Pf growth 48h	Pf growth 96h	SARS PLpro yeast	Shiga toxin inh	NS1 function inh
Cc1ccccc1Nc1nc(N)nc(CSc2nc3ccccc3c(=O)n2CCCO)n1	-2	7.4µM*	.	2%	22	-6%
Cc1cccc(C)c1NC(=O)N1CCN(c2nc3ccccc3s2)CC1	1	-12%	.	-1%	24	-4%
N#C/C(=C\c1cccs1)C(=O)Nc1nccs1	27*	20%	24%	-1%	65*	-37%
COc1ccccc1NC(=S)NNC(=O)c1ccncc1	3	26%	0%	-1%	-4	.
Cc1cc2cc(C(c3nnnn3C(C)(C)C)N(Cc3ccco3)CC3CCCO3)c(=O)[nH]c2cc1C (stereo not given)	1	?	?	3%	18	15%
CC(=O)c1ccc(NC(=S)Nc2cccc3ccccc23)cc1	73*	-33%	0%	2%	106*	?
O=C(CCC(=O)N1CCN(c2ccccc2F)CC1)c1ccc(F)cc1	15*	42%	24%	-1%	22	0%
O=C(CSc1nnc(-c2ccccc2F)o1)N1CCCC1	26*	40%	-7%	1%	86*	13%
COc1ccccc1C(=O)Nc1ccc2c3c(cccc13)CC2	38*	59%	-13%	-1%	87*	-7%
CNC(=S)N(Cc1ccc(OC)cc1)C1CC(=O)N(c2ccc(C(=O)OC)cc2)C1=O (stereo not given)	-1	?	5.9µM*	5%	-5	-21%
COc1ccc(NC(=O)CN2CCCCC2)c([N+](=O)[O-])c1	30*	67%	112%	-10%	56*	-1%
COc1cccc(OC)c1C(=O)Nc1nc(COc2ccccc2)cs1	10	119%	45%	-4%	28	1%
COc1ccc(NC(=O)CSc2nc3ccccc3n2-c2ccccc2)c([N+](=O)[O-])c1	-4	?	0%	-3%	0	6%
CN(C)c1ccc(C(=O)NC2(N3CCC3=O)CCCC2)cc1	22*	-7%	?	0%	27	1%
CN(C(=S)NC(=O)c1ccccc1Br)C1CCCCC1	4	-12%	4.7µM*	3%	25	-10%
COc1cccc(NC(=O)N2CCN(c3nc(-c4cccc(OC)c4)cs3)CC2)c1	10	?	?	-1%	2	0%
CC(=O)Nc1c(I)c(C(=O)O)c(I)c(N(C)C(C)=O)c1I	.	-24%	-24%	.	.	.
COc1ccc(S(=O)(=O)N2CCN(c3cc(-c4ccccc4)nc4ncnn34)CC2)cc1	-2	-18%	24%	5%	-6	-10%
C=CCOc1c(CNc2cccc(C(=O)O)c2)cccc1OCC	13	49%	2%	-2%	13	-43%

High-throughput results deposited in PubChem BioAssay by National Center for Advancing Translational Sciences (NCATS).
